# Experimental data taken from PubChem BioAssay.
# Active and inactive are the calls of the source.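 The calls were made as follows, unless noted: active = visually confirmed hit in the image check and inhibition above 20%; inconclusive = visually confirmed hit but inhibition not above 20%; inactive = no visual hit in the image check.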
# Experiments:
# [1] = inhibitors of TNFa-induced NFkB p65 translocation, primary screen, imaging, HUVEC, MLSMR starter and 10KST1 sets (AID 438;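 active = inhibition above 20% together with a positive visual image hit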;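 also: compound added about 3h40 before a 20 min TNFalpha stimulation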;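 as to inhibition: signal is the nuclear over cytoplasmic p65 intensity ratio per well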); conditions: HUVEC TNFa-induced p65 nuclear translocation; cell count: measured here: nuclei count (cytotoxicity indicator), at 2.08 µM; inhibition: at 2 µM, stronger effect = higher value, 0% TNFa-plus-vehicle, 100% no-TNFa wells
# [2] = reduction of polyQ htt aggregates in cells – imaging, exon1htt(103Q)mCFP cells, high-content imaging, primary screen (AID 483;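 active = visual image review flags a hit and inhibition of aggregation exceeds 20%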;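 also: compound exposure lasted 3 days before fixation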;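 as to nuclei count: percent of the per-plate median nuclei count of sample wells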); conditions: exon1htt(103Q)mCFP cell line, aggregate imaging, at 2 µM; inhibition of aggregation: stronger effect = higher value; nuclei count: measured here: cell count, toxicity
# [3] = endothelial E-selectin expression blockers – imaging, HUVEC, immunofluorescence, MLSMR starter and 10KST1 sets, primary screen (AID 487); conditions: HUVEC TNFalpha-induced E-selectin immunofluorescence imaging, at 2 µM; inhibition: stronger effect = higher value; nuclei count: measured here: cell number, toxicity;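 as to inhibition: signal is fraction of cell area covered by stained E-selectin grains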;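 as to nuclei count: 100% = median nuclei count of all wells on the same plate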
# [4] = molecular target: Voltage-gated potassium channel subunit beta-2 (Rattus norvegicus) (UniProt P62483); test: inhibitors of rat Kvbeta2 reductase activity – biochemical, NADPH fluorescence, primary screen (AID 622;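 active = fluorescence slope higher than the sample average by over 3 SD, cut at about -0.22 in these data, passing the limit was not always enough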;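 also: slope of raw intensity against log time taken from 70 to 1610 s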); conditions: recombinant KvBeta, 4-cyanobenzaldehyde reduction, at 10 µM, stronger effect = higher value
# [5] = molecular target: Voltage-gated potassium channel subunit beta-2 (Rattus norvegicus) (UniProt P62483); test: enhancers of rat Kvbeta2 NADPH turnover – biochemical, NADPH fluorescence, primary screen (AID 623;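 active = NADPH fluorescence slope more negative than the mean of all samples by about 3 SD, 99.7% confidence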;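 also: fluorescence intensity change per second fitted from 20 to 320 s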); conditions: Recombinant KvBeta, NADPH fluorescence decrease slope, 10 min; at 10 µM; stronger effect = lower value
# [6] = molecular target: Alpha-2C adrenergic receptor (Homo sapiens) (UniProt P18825); test: compounds altering alpha2C-coupled GIRK flux – cell-based, HEK293 alpha2C/GIRK1/2, thallium flux, primary screen (AID 624;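 active = fluorescence slope after compound addition differing from the mean of all screened samples at 99.7% confidence, in either direction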;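 also: slope of fluorescence ratio to pre-addition baseline per second over 15 to 24 s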); conditions: thallium flux BTC fluorescence, at 10 µM, actives lie on both sides
# [7] = blockers of RIG-like receptor reporter activation – cell-based, Sendai virus stimulus, luciferase, 10K MLSCN set, TLR/RLR signaling modifier project, primary screen (AID 602276;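 active = inhibition at or above 50% at 10 µM; inactive = inhibition below 50%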;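 also: firefly luciferase from ISG56 promoter only with Renilla not read in this screen; 0% = Sendai virus plus DMSO and 100% = medium plus DMSO without virus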); conditions: HEK293 RL24 IRF3 luciferase reporter, at 10 µM, stronger effect = higher value
# [8] = TLR3 IRF3 reporter activation blockers – cell-based, poly I:C stimulus, luciferase, 10K MLSCN set, primary screen (AID 602277;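 active = inhibition of the reporter signal at or above 50%; inactive = inhibition below 50%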); conditions: HEK293-TLR3 RL24 IRF3 luciferase reporter, at 10 µM, stronger effect = higher value
# Chain of Voltage-gated potassium channel subunit beta-2 (Rattus norvegicus) (P62483 whole entry, looked up): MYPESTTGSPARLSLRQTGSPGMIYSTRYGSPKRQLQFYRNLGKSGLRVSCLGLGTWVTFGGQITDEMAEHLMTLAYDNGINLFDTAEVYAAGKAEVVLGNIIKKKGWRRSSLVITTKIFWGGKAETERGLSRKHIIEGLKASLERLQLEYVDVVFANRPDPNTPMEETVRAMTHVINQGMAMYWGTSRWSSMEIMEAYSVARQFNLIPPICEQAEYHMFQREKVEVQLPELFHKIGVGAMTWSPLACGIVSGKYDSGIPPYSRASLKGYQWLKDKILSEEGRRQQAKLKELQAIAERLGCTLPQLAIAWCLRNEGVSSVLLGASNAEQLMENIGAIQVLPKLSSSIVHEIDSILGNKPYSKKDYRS
# Chain of Alpha-2C adrenergic receptor (Homo sapiens) (P18825 whole entry, looked up): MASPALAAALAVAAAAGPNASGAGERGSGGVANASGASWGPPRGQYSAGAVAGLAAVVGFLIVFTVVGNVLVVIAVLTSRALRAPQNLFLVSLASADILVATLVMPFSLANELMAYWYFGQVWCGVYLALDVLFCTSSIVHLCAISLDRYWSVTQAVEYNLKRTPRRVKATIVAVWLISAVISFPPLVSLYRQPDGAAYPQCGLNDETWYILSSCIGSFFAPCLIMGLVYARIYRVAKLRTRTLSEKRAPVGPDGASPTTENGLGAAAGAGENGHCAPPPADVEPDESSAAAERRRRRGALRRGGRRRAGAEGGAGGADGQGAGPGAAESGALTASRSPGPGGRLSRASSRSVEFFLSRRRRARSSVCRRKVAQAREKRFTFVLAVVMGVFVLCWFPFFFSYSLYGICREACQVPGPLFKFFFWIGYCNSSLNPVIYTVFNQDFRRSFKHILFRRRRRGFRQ
SMILES,cell count [1],inhibition [1],inhibition of aggregation [2],nuclei count [2] [%],inhibition [3],nuclei count [3] [%],fluorescence slope [4],NADPH fluorescence slope [5],slope [6],inhibition [7],inhibition [8]
CC1CCc2nn(CC(=O)Nc3ccc(F)cc3F)cc2C1 (stereo not drawn),644,-2.3% (inactive),-37.3% (inactive),41.3,-2.5% (inactive),111,-0.543 (inactive),1.3e-05 (inactive),0.00669 (inactive),-5.03% (inactive),21.4% (inactive)
COc1ccccc1N1CCN(C(=O)CN(Cc2ccc(Cl)cc2)S(C)(=O)=O)CC1,458,-7.3% (inactive),-18.6% (inactive),112,-130% (inactive),174,-0.49 (inactive),7.6e-06 (inactive),0.00623 (inactive),17.3% (inactive),24.8% (inactive)
O=C(Nc1cccnc1)c1ccc2c(c1)C(=O)N(Cc1cccnc1)C2=O,386,1.4% (inactive),9% (inactive),105,-26.9% (inactive),99.7,-0.615 (inactive),-1.2e-05 (inactive),0.00348 (inactive),5.57% (inactive),11.9% (inactive)
COCCn1nnnc1CN(Cc1cccnc1)Cc1cc2cc(OC)ccc2[nH]c1=O,670,-10.6% (inactive),-13.1% (inactive),122,-11.6% (inactive),107,-0.605 (inactive),-3.4e-05 (inactive),0.00315 (inactive),14.3% (inactive),25.2% (inactive)
COc1ccc(OCCSc2nc3ccccc3n2CC(=O)O)cc1,321,-9.2% (inactive),-1.3% (inactive),108,-133% (inactive),133,-0.356 (inactive),-5.2e-05 (inactive),0.00591 (inactive),16.6% (inactive),20.3% (inactive)
CCOC(=O)N1CCN(c2c(NCC3CCN(Cc4cccc(C)c4)CC3)c(=O)c2=O)CC1,577,-2.7% (inactive),25.8% (inactive),104,-67.1% (inactive),129,-0.507 (inactive),-2.1e-05 (inactive),0.00653 (inactive),5.85% (inactive),23.9% (inactive)
Cc1ccc2cc(C#N)c(NCCCNC(=O)C3CCCO3)nc2c1 (stereo not drawn),271,-2.8% (inactive),-8.8% (inactive),82.7,-25.3% (inactive),116,-0.476 (inactive),-9.9e-05 (inactive),0.00509 (inactive),9.51% (inactive),10.8% (inactive)
CN(C1CCCCC1)S(=O)(=O)c1ccc(NC(=O)c2ccco2)cc1,301,2.8% (inactive),-6.6% (inactive),106,-28.1% (inactive),112,-0.399 (inactive),-4.1e-05 (inactive),0.00468 (inactive),4.93% (inactive),-6.73% (inactive)
O=c1cc(CSc2ccccn2)c2ccccc2[nH]1,446,1.4% (inactive),9.1% (inactive),74.9,-59.6% (inactive),128,-0.578 (inactive),-3e-05 (inactive),0.00572 (inactive),10.1% (inactive),18.8% (inactive)
Cn1c(=O)[nH]c(=O)c2c1nc(NC1CCCCC1)n2CC(=O)NC1CCCCC1,751,-14.7% (inactive),12.1% (inactive),90.9,10.2% (inactive),105,-0.4 (inactive),8.4e-06 (inactive),0.00653 (inactive),18.1% (inactive),21.1% (inactive)
CCOC(=O)C1CCCn2c1nc1sc3c(c1c2=O)CCCC3 (stereo not drawn),457,3.7% (inactive),-6% (inactive),110,-114% (inactive),115,-0.435 (inactive),9.6e-06 (inactive),0.00445 (inactive),-24.3% (inactive),-20.3% (inactive)
O=C(CN1CCN(Cc2ccccc2F)C1=O)NCc1cccnc1,674,-9.2% (inactive),18.1% (inactive),93.5,-69.2% (inactive),115,-0.502 (inactive),2.9e-05 (inactive),0.00712 (inactive),7.76% (inactive),7.56% (inactive)
Cc1ccc2c(c1)CCCN2C(=O)Nc1ccc2c(c1)OCO2,365,-0.8% (inactive),-9.3% (inactive),102,-34.4% (inactive),102,-0.592 (inactive),-4.4e-05 (inactive),0.00347 (inactive),13.6% (inactive),14.5% (inactive)
c1ccc2c(c1)CNc1ccccc1C2,526,-11.2% (inactive),30.2% (inactive),83.2,-30% (inactive),86.7,-0.517 (inactive),2.1e-06 (inactive),0.00468 (inactive),7.99% (inactive),10.2% (inactive)
Cc1nc2scc(-c3cccs3)c2c(=O)n1-n1cccc1,506,10.6% (inactive),10.9% (inactive),102,-398% (inactive),140,-0.333 (inactive),1.9e-05 (inactive),0.00572 (inactive),4.56% (inactive),18.4% (inactive)
Nc1c(C(=O)NCCN2CCOCC2)c2nc3ccccc3nc2n1-c1ccc2c(c1)OCO2,337,-8.4% (inactive),-2.4% (inactive),96.7,-53.1% (inactive),74,-0.348 (inactive),-6.2e-05 (inactive),0.00388 (inactive),11.3% (inactive),16.5% (inactive)
CC(=O)N1CCN(S(=O)(=O)c2cccc(C(=O)Nc3ccc4c(c3)CCC4)c2)CC1,442,10.5% (inactive),-6.6% (inactive),118,-54.2% (inactive),111,-0.385 (inactive),-4e-05 (inactive),0.00306 (inactive),9.87% (inactive),1.5% (inactive)
Cc1cc(C)n(C2=NS(=O)(=O)c3ccccc32)n1,343,-2.4% (inactive),7.1% (inactive),92,70.9% (active),78.2,-0.576 (inactive),-1.6e-05 (inactive),0.00396 (inactive),-8.5% (inactive),-27.5% (inactive)
O=C(Nc1ccc(-c2noc(-c3cccs3)n2)cc1)c1cccnc1,595,8.2% (inactive),28% (inactive),115,-49.2% (inactive),95.8,-0.474 (inactive),2.2e-05 (inactive),0.00649 (inactive),-67.5% (inactive),-122% (inactive)
CCOC(=O)Cc1ccc(NS(=O)(=O)c2ccc(SC)cc2)cc1,326,-7.2% (inactive),-3.4% (inactive),97.6,-95.5% (inactive),109,-0.494 (inactive),-6.8e-05 (inactive),0.00542 (inactive),-2.4% (inactive),9.62% (inactive)
Cc1nn(C)c(C)c1CNC(=O)c1cc2n(n1)C(C(F)(F)F)CC(c1cccs1)N2 (stereo not drawn),565,1.9% (inactive),-16.5% (inactive),95.1,-65% (inactive),115,-0.583 (inactive),-6.9e-05 (inactive),0.00578 (inactive),-2.09% (inactive),-24.4% (inactive)
O=C(CCSc1nc(-c2ccco2)cc(C(F)(F)F)n1)Nc1ccc2c(c1)OCO2,429,1.8% (inactive),30.3% (inactive),95.1,-52.9% (inactive),161,-0.386 (inactive),2.5e-05 (inactive),0.00312 (inactive),-4.65% (inactive),-14.1% (inactive)
O=C(CCC(=O)N1CCc2ccccc2C1)N1CCN(S(=O)(=O)c2ccccc2)CC1,361,-2.5% (inactive),-6.9% (inactive),131,-14.3% (inactive),102,-0.45 (inactive),-1.8e-05 (inactive),0.00506 (inactive),-9.4% (inactive),5.93% (inactive)
O=C(NCc1ccco1)c1ccc2c(=O)n(CC3CCCO3)c(=S)[nH]c2c1 (stereo not drawn),318,-2.6% (inactive),-6.3% (inactive),120,-7.4% (inactive),101,-0.501 (inactive),-2.2e-05 (inactive),0.00599 (inactive),9.53% (inactive),15.2% (inactive)
O=C(Nc1ccc(Cc2ccc(NC(=O)N3CCOCC3)cc2)cc1)N1CCOCC1,494,-2% (inactive),15.7% (inactive),61.1,30.5% (inactive),82.3,-0.416 (inactive),-2.3e-05 (inactive),0.0036 (inactive),0.542% (inactive),-1.84% (inactive)
COC(=O)c1cc2oc(C)cc2n1CC(=O)Nc1ccc(C)c(C)c1,386,9.1% (inactive),6.1% (inactive),103,-84.5% (inactive),115,-0.337 (inactive),-1.2e-05 (inactive),0.00552 (inactive),-0.339% (inactive),4.84% (inactive)
Cc1nc2cc(N3CCCCC3)c(NC(=O)c3cccnc3)cc2c(=O)n1Cc1ccccc1,751,-10.1% (inactive),1.2% (inactive),93.3,-2% (inactive),99.1,-0.167 (inactive),2.6e-06 (inactive),0.00435 (inactive),-3.36% (inactive),-14% (inactive)
COc1ccc(NC(=O)C(C)NS(=O)(=O)c2ccc(NC(C)=O)cc2)cc1Cl (stereo not drawn),788,2.8% (inactive),-14.8% (inactive),105,6.9% (inactive),113,-0.34 (inactive),2.4e-05 (inactive),0.00739 (inactive),12.1% (inactive),7.34% (inactive)
